# ChEMBL document CHEMBL4513216, “Probing the Open Global Health Chemical Diversity Library for Multistage-Active Starting Points for Next-Generation Antimalarials” (ACS Infect Dis, 2020)
# In all, about 69,000 compounds went through this assay and about 8,600 (12%) showed an effect of 50% or more. Shown is part of a subset that was picked to be rich in strong results.
# System: Plasmodium berghei
# Test: Screen against P. berghei liver stage (PbLuc), transformed with Luciferase, at 10uM
# Assay type: functional, HepG2
# Conditions: tested at 10 uM
row,SMILES,INHIBITION [%]
1,CC1(C(=O)N2CCOCC2)CN(C2CCCCC2)CCO1 (configuration not stated),56.8
2,COc1ccc(C(NC(=O)NCc2nnc3n2CCC3)C2CC2)cc1 (configuration not stated),50.4
3,CN(C)CCN(C)C(=O)Cn1cccc2cc(-c3ccc(F)cc3)nc1-2,26.7
4,CNC(=O)Nc1cc(-c2ccc(Br)cc2)nn1CCO,-4.74
5,Cc1c(CNS(=O)(=O)c2cccc(COC(C)C)c2)cnn1C,57.5
6,c1ccc2nc(N3CCOC(Cn4cccn4)C3)cnc2c1 (configuration not stated),-34
7,CC(C)(C)c1nc(CN2CCC(c3nc4cc(Cl)ccc4o3)CC2)no1,56.9
8,CCN(CC(C)O)C(=O)Nc1cnn(CCOC)c1 (configuration not stated),29.8
9,Nc1ncc(-c2csc(NC(=O)C[C@H]3COCCN3)n2)cn1,-7.79
10,COc1ccnc(N2CCN(C(=O)CN3CCOCC3)CC2)n1,31.9
11,CC(=O)c1cccc(OCC(=O)NS(=O)(=O)c2cccs2)c1,2.97
12,Cc1cccc2cc(CO)c(N3Cc4cnc(C(C)(C)C)nc4C3)nc12,91.2
13,COCCCS(=O)(=O)N(Cc1cccc(C)c1)Cc1ccccn1,4.13
14,CN(CCC#N)C(=O)Cn1cnc2c(Br)cccc2c1=O,11.9
15,CCCC(=O)NCc1cc(Br)c(OC)c(OC)c1,-26.1
16,Cc1cc(CN2CCN(C(=O)NC(C)c3ccc(C)o3)CC2)on1 (configuration not stated),13.75
17,O=C(Cc1noc(C(=O)NCCO)n1)Nc1cccc(C(F)(F)F)c1,25.2
18,O=C(O)[C@]12CCCN(Cc3ccsc3)C[C@H]1CN(c1ncccn1)C2,-10.3
19,CSCCC(=O)N1CCCC1c1ccsc1 (configuration not stated),1.81
20,c1cnc(N2CCOCC3(CCCN(Cc4cccs4)C3)C2)nc1 (configuration not stated),67.2
21,Cc1[nH]c2ccccc2c1-c1ccnc(NCCN2CCCCC2)n1,61.9
22,CC(=O)N1CCN(CCOc2ccc(F)cc2)CC(C(N)=O)C1 (configuration not stated),12.3
23,c1ccc(-c2nnn3c2COC(CNCC2CCOCC2)C3)cc1 (configuration not stated),44.9

row,SMILES,INHIBITION [%]
1,Cc1cnn(C2CN(Cc3nc(-c4ccccc4C)no3)C2)c1,89.5
2,O=C1CCN(C(=O)CCc2ccc(Cl)cc2Cl)CCN1,4.97
3,N#Cc1ccc(OCCN2CCc3cncnc3C2)cc1,9.54
4,CC(=O)OCc1ccc(CN2CCCCCC2c2cc(C)no2)o1 (configuration not stated),18.3
5,Cc1cccc(Nc2nccnc2C2CCCN2CC(=O)N(C)C)n1 (configuration not stated),46.1
6,CN(C)[C@@H]1CN(C(=O)c2ccc3ccccc3n2)C[C@H]1O,14.7
7,Cc1cnn(CC2CCCCN2C(=O)c2ccc3c(c2)nnn3C)c1 (configuration not stated),-17.8
8,Cc1nc2ccccn2c1CN1C[C@@H](CN(C)CCO)[C@@H](CO)C1,29
9,Cc1ccccc1C1(C(=O)NCCN(C(C)C)C(C)C)CCOCC1,-52.66
10,O=c1c2cn[nH]c2nc(SCCN2CCCC2)n1-c1ccccc1,17.7
11,OC(CN1CCC(c2ccn[nH]2)CC1)c1ccc(F)cc1 (configuration not stated),-12.2
12,O=C(NC1COC2(CCN(Cc3ccccn3)CC2)C1)c1ccccn1 (configuration not stated),-8.69
13,O=C(NCC1CC1)C1=NOC2(CCN(Cc3ccc4c(c3)OCO4)C2)C1 (configuration not stated),6.38
14,CC(C)N1CCC(C(=O)N2CCN(c3cccc(C(=O)O)c3)CC2)CC1,43.9
15,O=C(c1ccco1)N1CCCC2(CN(Cc3ccsc3)CCO2)C1 (configuration not stated),76.5
16,O=c1[nH]nc2c(N3CCC(NC4CCOCC4)CC3)nccn12,33.3
17,Cc1cccc(CNC(=O)Nc2ccn(CCCC(=O)N(C)C)n2)c1,-6.52
18,CC(=O)NS(=O)(=O)c1ccc(F)c(C(F)(F)F)c1,54.7
19,Cc1csc2ncnc(N3CCCC(Cn4cc(C(C)(C)O)nn4)C3)c12 (configuration not stated),48.5
20,Cc1ccccc1S(=O)(=O)NC(=O)CSc1ccc2c(c1)OCCO2,5.65
21,CCC(C)N(Cc1cccnc1)Cc1ccccc1Cn1cccn1 (configuration not stated),31.3
22,Cc1c(C(=O)NCC(C)(C)S(C)(=O)=O)cccc1-c1ccccn1,-53.2
23,O=C(NCc1ccc(-n2cncn2)nc1)c1ccc2c(c1)CCC2,-45.9

row,SMILES,INHIBITION [%]
1,CC(C)c1noc(OCC(=O)N2CCCCC2C)n1 (configuration not stated),-24.9
2,CN(C)S(=O)(=O)N1CCCC(c2cccc(Cc3ccccc3F)n2)C1 (configuration not stated),15.9
3,Cc1ncc(COc2cccc3c2NC(=O)CO3)s1,8.05
4,O=C(c1cc(F)cc(F)c1)N1CCC(O)(C(F)(F)F)CC1,25.4
5,O=C(c1ccc2[nH]cnc2c1)N1CCC(COc2ccccn2)CC1,32.3
6,Cc1c(C(=O)O)sc2nc(Cc3ccccc3)nc(N)c12,-2.27
7,COCCNC(=O)c1ccoc1CN1c2ccccc2CC1C (configuration not stated),20.9
8,COc1ccc(Oc2ncccc2NC(=O)N2CC[C@H](O)C2)cc1,16.3
9,Cc1ccc(OCCN2CCC(c3nc(C)n4c(C)csc34)CC2)cc1,29.1
10,Cc1ccc(CN2CCOC3(COCCN(S(C)(=O)=O)C3)C2)s1 (configuration not stated),11.4
11,CCCS(=O)(=O)N1CCc2c(COCC)cncc2C1,33
12,NC(=O)N1CCC(NCc2cc(C(F)(F)F)ccc2Cl)CC1,17.8
13,O=C(NCCCn1cccn1)N1CCCC1c1ccsc1 (configuration not stated),28.6
14,COCCCN1Cc2cccc(NC(=O)c3cc(F)ccc3F)c2C1,32.9
15,COc1ncccc1CNC(=O)NC1CCCOc2ccccc21 (configuration not stated),10
16,Cc1cc2ncn(C(=O)N3CCCC3)c2cc1C,22
17,CC(NC(=O)NCCCn1cncn1)c1ccc2c(c1)OCCO2 (configuration not stated),21.8
18,Cc1cc(CN2CCc3cncnc3C2)no1,23.9
19,CC(=O)N1N=C(COc2ccc3c(c2)OCO3)OC1c1ccc(C)cc1 (configuration not stated),-51.1
20,O=C(c1cc(C2CC2)[nH]n1)N1CCN(Cc2ccc(Cl)cc2)CC1,74.7
21,Cc1nc(N2CCN(C(=O)c3ccccn3)CC2)c2c(n1)c(C)nn2C,12.6
